Pf growth 96h: inhibits malaria parasite growth, 96 h. P. falciparum luciferase reporter growth, 96 h. Potency, µM (titrated, usually from 28.7 µM), without a hit: at the highest dose activity change, negative = inhibition, actives largely listed as inhibitors. AID 504834. actives 6.9% (n = 320,000); also: potency is read from the fitted curve at half-maximal effect; % is scaled to controls: 0 for no effect and ±100 for the full control effect
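P. falciparum expressing integrated firefly luciferase grown in erythrocytes (2% hematocrit, 0.05% parasitemia final) with compounds for 96 hours at 37 C, 5% CO2. Growth inhibition read as loss of luminescence after adding luciferase detection reagent.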
Pf growth 48h: inhibits P. falciparum growth in the first generation, 48 h | Potency, µM (series often up to 28.7 µM), inactives show at the top dose activity change, negative = inhibition, usual class: inhibitors | P. falciparum luciferase growth in erythrocytes, 48 h | actives 5.9% (n = 310,000) | AID 504832; also: potency is read from the fitted curve at half-maximal effect; % is scaled to controls: 0 for no effect and ±100 for the full control effect
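Growth was read as firefly luciferase luminescence after a 48 h, 37 C, 5% CO2 exposure of compounds to reporter-bearing P. falciparum cultures (0.1% parasitemia, 2% hematocrit final) in Albumax-supplemented RPMI 1640.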
Sm TGR block: S. mansoni TGR enzyme inhibition; actives 3% (n = 360,000); purified TGR, DTNB reduction, TNB absorbance 405 nm; Potency, µM (highest dose often 114 µM), for inactives: top-dose activity change, negative = inhibition, actives largely listed as inhibitors; also: potency is read from the fitted curve at half-maximal effect; % is scaled to controls: 0 for no effect and ±100 for the full control effect; nearly all actives have a fitted effect of over 60% in size
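Kinetic colorimetric format: TGR-catalysed, NADPH-driven DTNB reduction monitored via TNB absorbance. Enzyme dispensed at 20 nM; compound exposure 15 min at room temperature before reaction start.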
SARS PLpro yeast-1: inhibitors of SARS-CoV papain-like protease in yeast; S. cerevisiae expressing SARS-CoV PLpro, growth rescue; Potency, µM (doses to about 32.9 µM), for inactives: at the highest dose activity, positive = growth rescue, usual class: activators; actives 0.19% (n = 330,000); calls by dose curve; also: potency is read from the fitted curve at half-maximal effect; 0% is about no effect; nearly all actives have a fitted effect of over 55% in size
SARS PLpro yeast-2: Validates SARS-CoV PLpro inhibitor hits in yeast; shares compounds with SARS PLpro yeast-1; yeast expressing SARS-CoV PLpro, growth phenotype rescue; calls only; actives 19% (n = 1,000); call rule not given here
The depositor's hits bear a star; i = inactive; ? = inconclusive; / = not tested or not shown; + = active, no number. Shown are actives, neighbours in structure and some others; about 12% of the full set was active somewhere. Unless noted, calls follow the shape of the dose curve; as a rule, active = well fitted curve in the direction sought with a large enough effect; inconclusive = small, poorly fitted or top-dose-only effect, or another doubt; inactive = no such curve, though single readings can be large; an effect the other way counts as inactive or inconclusive.

SMILES	Pf growth 96h	Pf growth 48h	Sm TGR block	SARS PLpro yeast-1	SARS PLpro yeast-2
Oc1c(C(Nc2ccccn2)c2cccnc2)cc(Cl)c2cccnc12 (stereo not drawn)	90.2%	4.65µM*	4.47µM*	2.51µM*	i
Cc1ccc(Nc2nc3ccccc3c3nncn23)cc1C	/	/	-10.3%	/	/
COc1ccc(NS(=O)(=O)c2cc(NC(=O)c3ccco3)ccc2N2CCCC2)cc1	?	?	-13.8%	21.4%	/
CCOC(=O)c1c(C)[nH]c(C)c1S(=O)(=O)N1CCC(C(=O)NCc2ccc(F)cc2)CC1	/	/	-7.7%	/	/
Cc1ccsc1C1Nc2ccc3ncccc3c2C2=C1C(=O)CC(C)(C)C2 (stereo not drawn)	1.17µM*	1.65µM*	3.3%	11.2µM*	i
COc1cccc(C(NC(C)=O)c2ccc3cccnc3c2O)c1 (stereo not drawn)	30.4%	?	-3.6%	3.16µM*	i
COc1ccc2nc(NC(=O)c3sc4nc(C)cc(C)c4c3N)sc2c1	214.8%	148.7%	0.2%	0.9%	/
Cc1cccc(N2CCN(C3CCCCC3NS(=O)(=O)c3ccccc3)CC2C)c1 (stereo not drawn)	24.6%	?	-2.0%	2.2%	/
C/C(=N\NC(=O)c1ccc(CSc2nncn2C)cc1)c1ccc2ccccc2c1	-30.1%	-9.5%	9.1%	?	i
Cc1ccc(C(=O)NC(=S)Nc2ccccc2N2CCCC2)cc1[N+](=O)[O-]	10.8%	-19.6%	-0.4%	?	+
Cc1ccc(NC(=O)CCNS(=O)(=O)c2ccc(Br)cc2)cc1S(=O)(=O)N1CCOCC1	?	?	-0.2%	?	i
CCS(=O)(=O)N1CC(=O)N(c2cc(C)ccc2C)C(C)(C(=O)NC2CCCCC2)C1 (stereo not drawn)	/	/	5.0%	/	/
O=C(Cn1cnc2c(nnn2-c2ccccc2)c1=O)N1CCCc2ccccc21	?	-11.4%	3.7%	1.7%	/
COc1ccc(OCC(=O)Sc2ccc(C)cc2)cc1	?	13.1%	3.16µM*	2.82µM*	i
CCOC(=O)c1cnc2c(Cl)c(Cl)ccc2c1Nc1ccc(N(C)C)cc1	/	/	0.1%	/	/
O=C(CSc1nc(-c2ccco2)cc(C(F)(F)F)n1)Nc1ccc2c(c1)OCO2	7.2%	-1.3%	1.5%	?	+
COc1ccc(CNC(=O)Cn2c(=O)oc3cc(S(=O)(=O)NCc4ccccc4)ccc32)cc1	/	/	12.0%	/	/
CN(CC(=O)Nc1ccc(Cl)c(C(F)(F)F)c1)C(=O)/C=C/c1cccs1	?	?	-13.5%	?	i
CCN(CC)S(=O)(=O)c1cc(C(=O)OCC(=O)Nc2c(F)cccc2F)ccc1F	0.0%	10.0%	-4.6%	?	i
COC(=O)c1c(NS(=O)(=O)c2ccc(C)cc2)sc2c1CCC(C)C2 (stereo not drawn)	-16.5%	-12.8%	-28.1%	?	+
Cc1cc(C)cc(NC(=S)Nc2ccccn2)c1	?	12.1%	?	3.16µM*	+
CC1Sc2ccc(S(=O)(=O)CCC(=O)NCc3ccc(Cl)cc3)cc2NC1=O (stereo not drawn)	?	-3.6%	-17.0%	2.2%	/
COc1ccc(CNC(=S)NC2CCCC2)cc1	16.9%	-7.1%	-2.7%	?	+
O=C(c1ccc(O)c(Cl)c1)N1CCN(S(=O)(=O)c2ccccc2)CC1	-2.2%	-6.3%	-5.8%	?	i
Cn1c(N)c(C(=O)COC(=O)CCc2c[nH]c3ccccc23)c(=O)n(C)c1=O	-23.0%	/	10.1%	3.55µM*	i
SMILES	Pf growth 96h	Pf growth 48h	Sm TGR block	SARS PLpro yeast-1	SARS PLpro yeast-2
C[C@]12c3[nH]c4cc(-c5ccco5)ccc4c3CCN1C(=O)[C@@H](CC(=O)NCCCn1ccnc1)C[C@@H]2C(=O)N1CCOCC1	/	/	/	?	i
CCCCC(=O)NC(c1ccccc1)c1ccc2cccnc2c1O (stereo not drawn)	?	?	-17.1%	4.47µM*	i
CC1CCN(c2c([N+](=O)[O-])nn(-c3ccc4c(c3)OCCO4)[n+]2[O-])CC1	/	/	-1.1%	3.98µM*	i
Cc1ccc(-c2nnc(NC3CCCC3)s2)cc1	-5.6%	199.8%	3.5%	-2.5%	/
COc1ccc(C(c2oc(CO)cc(=O)c2O)c2oc(CO)cc(=O)c2O)cc1	?	17.3%	35.5µM*	4.47µM*	+
COc1ccc(C(NC(=O)c2cccnc2)c2cc(Cl)c3cccnc3c2O)cc1OC (stereo not drawn)	0.0%	?	4.5%	2.24µM*	i
Cc1ccccc1NC(=O)COC(=O)c1cc(S(=O)(=O)N2CCOCC2)ccc1C	-1.1%	?	-23.9%	-2.5%	/
C=CCN1C(=O)C(C)(C)N(C(C)=O)c2ccccc21	?	-4.9%	2.2%	-7.0%	/
O=C(CN(c1ccc(Cl)cc1)S(=O)(=O)c1ccc(Cl)c([N+](=O)[O-])c1)NCCc1ccccc1	?	?	/	-0.3%	/
O=C(Nc1ccccc1Cl)c1cccc(COc2cc(Cl)ccc2Cl)c1	86.4%	/	3.6%	?	i
CC(C)N(C(=O)CSc1nc2ccccc2n1Cc1ccccc1)C(C)C	0.7%	?	-2.1%	-2.2%	/
Nc1c(Cl)ncnc1N/N=C/c1ccc2ccccc2n1	3.7µM*	?	-6.5%	/	i
CC(=O)N1CCc2c(sc(NC(=O)c3ccc([N+](=O)[O-])o3)c2C#N)C1	?	52.7%	-10.1%	-0.3%	/
CCOc1ccc(NC(=O)CC2S/C(=N/N=C3CCCCCC3)NC2=O)cc1 (stereo not drawn)	?	?	-31.8%	?	i
COc1ccc2cc(CCNC(=O)c3ccc(Br)o3)c(=O)[nH]c2c1	?	?	?	-3.7%	/
Cc1onc(-c2ccccc2)c1C(=O)NC(=S)NNC(=O)c1ccc(O)cc1O	?	0.0%	-1.9%	14.1µM*	+
CC(C)COc1cccc(C(=O)N(C)CC(=O)Nc2cccc3ccccc23)c1	/	/	/	14.1µM*	i
Cc1ccccc1NC(=O)C(C)OC(=O)CNS(=O)(=O)c1ccc(C#N)cc1 (stereo not drawn)	16.3%	?	11.7%	?	i
Cc1ccc(-c2cc(-c3n[nH]c(=S)n3C)c3ccccc3n2)cc1	?	?	0.2%	-2.7%	/
COc1cc(NS(=O)(=O)c2ccc(NC(=O)COc3ccc(C)cc3)cc2)nc(OC)n1	15.1%	?	-8.2%	11.2µM*	i
Cc1cccc(C2NC(c3cccc(C)c3)C([N+](=O)[O-])C(C)(C)C2[N+](=O)[O-])c1 (stereo not drawn)	?	?	-1.9%	?	i
O=C(ONc1ccc(N=NC(=O)c2ccccc2O)cc1)c1ccccc1	103.1%	96.9%	-12.9%	-8.9%	/
Cc1c(-c2nc(-c3ccc4c(c3)OCO4)no2)nnn1-c1cccc(C(F)(F)F)c1	/	/	8.0%	/	/
Cc1ccc(-n2c(O)c(/C=N/NC(=O)C3COc4ccccc4O3)c3ccccc3c2=O)cc1 (stereo not drawn)	21.7%	-1.8%	-5.4%	?	?
CCCCCC(=O)Nc1ccc(Cc2ccncc2)cc1	11.7µM*	-18.5%	-24.2%	12.6µM*	i
COc1ccc(-n2c(=S)[nH]c3cc(C(=O)NCCCN4CCCC4=O)ccc3c2=O)cc1OC	-25.6%	/	-13.3%	4.9%	/
